Assay [1] is described as follows: inhibitors of TNFa-induced NFkB p65 translocation, primary screen, imaging, HUVEC, MLSMR starter and 10KST1 sets (AID 438;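 active = inhibition above 20% together with a positive visual image hit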;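 note: compound added about 3h40 before a 20 min TNFalpha stimulation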;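 for inhibition: signal is the nuclear over cytoplasmic p65 intensity ratio per well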). As to conditions: HUVEC TNFa-induced p65 nuclear translocation; cell count: measured here: nuclei count (cytotoxicity indicator), at 2.08 µM; inhibition: at 2 µM, stronger effect = higher value, 0% TNFa-plus-vehicle, 100% no-TNFa wells.
Assay [2] is described as follows: reduction of polyQ htt aggregates in cells – imaging, exon1htt(103Q)mCFP cells, high-content imaging, primary screen (AID 483;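 active = visual image review flags a hit and inhibition of aggregation exceeds 20%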;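 note: compound exposure lasted 3 days before fixation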;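 for nuclei count: percent of the per-plate median nuclei count of sample wells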). As to conditions: exon1htt(103Q)mCFP cell line, aggregate imaging, at 2 µM; inhibition of aggregation: stronger effect = higher value; nuclei count: measured here: cell count, toxicity.
Assay [3] can be described thus: endothelial E-selectin expression blockers – imaging, HUVEC, immunofluorescence, MLSMR starter and 10KST1 sets, primary screen (AID 487;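 active = visually confirmed hit in the image check and inhibition above 20%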;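 for inhibition: signal is fraction of cell area covered by stained E-selectin grains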;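 for nuclei count: 100% = median nuclei count of all wells on the same plate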). Conditions: HUVEC TNFalpha-induced E-selectin immunofluorescence imaging, at 2 µM; inhibition: stronger effect = higher value; nuclei count: measured here: cell number, toxicity.
A short description of assay [4]: Primary imaging screen for DUSP6 inhibitors that restore phospho-Erk in transfected HeLa cells, chemical complementation (AID 609;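 active = compounds giving at least 50% inhibition in the cell-based MKP-3 phosphatase rescue imaging test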;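 for inhibition: phospho-Erk level distribution per well compared with pooled transfected vehicle control wells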). As to conditions: HeLa MKP-3 transfected, phospho-Erk imaging KS statistic, at 10 µM, cells stimulated with TPA for 15 min.
Assay [5] has as its target Dual specificity protein phosphatase 6 (Homo sapiens) (UniProt Q16828). Described as above. Conditions: HeLa MKP-3 transfected, phospho-Erk imaging KS statistic; at 10 µM; stronger effect = higher value; cells stimulated with TPA for 15 min.
Assay [6] deals with Voltage-gated potassium channel subunit beta-2 (Rattus norvegicus) (UniProt P62483). Briefly: inhibitors of rat Kvbeta2 reductase activity – biochemical, NADPH fluorescence, primary screen (AID 622;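 active = fluorescence slope higher than the sample average by over 3 SD, cut at about -0.22 in these data, passing the limit was not always enough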;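 note: slope of raw intensity against log time taken from 70 to 1610 s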). Conditions: recombinant KvBeta, 4-cyanobenzaldehyde reduction, at 10 µM, stronger effect = higher value.
Assay [7] shares this target. Briefly: enhancers of rat Kvbeta2 NADPH turnover – biochemical, NADPH fluorescence, primary screen (AID 623;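 active = NADPH fluorescence slope more negative than the mean of all samples by about 3 SD, 99.7% confidence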;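 note: fluorescence intensity change per second fitted from 20 to 320 s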). Conditions: Recombinant KvBeta, NADPH fluorescence decrease slope, 10 min; at 10 µM; stronger effect = lower value.
Assay [8] deals with Alpha-2C adrenergic receptor (Homo sapiens) (UniProt P18825). Nature of the assay: compounds altering alpha2C-coupled GIRK flux – cell-based, HEK293 alpha2C/GIRK1/2, thallium flux, primary screen (AID 624;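 active = fluorescence slope after compound addition differing from the mean of all screened samples at 99.7% confidence, in either direction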;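 note: slope of fluorescence ratio to pre-addition baseline per second over 15 to 24 s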). As to conditions: thallium flux BTC fluorescence, at 10 µM, actives lie on both sides.
The nature of assay [9]: inhibitors of larval lipid processing in zebrafish, primary screen, whole organism, PED6 fluorescence, gall bladder and intestine (AID 686;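 active = a full or partial loss of lipid-probe fluorescence in the fish gall bladder, intestine or both, judged by eye; inactive = no fluorescence loss, or compound toxic to the fish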;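 note: larvae 5 to 7 days old with five fish per well; signal comes from phospholipase A2 cleavage of quenched PED6 carried via bile; overnight exposure to compound and PED6 before scoring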). Conditions: Zebrafish larvae PED6 lipid processing, fluorescence scoring; screened at 20 µM (by protocol).
Assay [10] is described as follows: loss of swimming-algae plug formation – whole organism, Chlamydomonas reinhardtii, WT vs cilia-less mutant, absorbance, 96-well, primary screen (AID 463189).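 Note: 0% = wild type cc124 cells in DMSO and 100% = ciliumless bld1 mutant cells.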 Conditions: Chlamydomonas reinhardtii gravitaxis, OD600 absorbance, 2 days; at 10 µM; stronger effect = higher value.
Assay [11] in a line: blockers of RIG-like receptor reporter activation – cell-based, Sendai virus stimulus, luciferase, 10K MLSCN set, TLR/RLR signaling modifier project, primary screen (AID 602276;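 active = inhibition at or above 50% at 10 µM; inactive = inhibition below 50%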;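 note: firefly luciferase from ISG56 promoter only with Renilla not read in this screen; 0% = Sendai virus plus DMSO and 100% = medium plus DMSO without virus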). As to conditions: HEK293 RL24 IRF3 luciferase reporter, at 10 µM, stronger effect = higher value. (Reporter assays use an easily measured gene product as a stand-in for the process of interest.)
Assay [12] in a line: TLR3 IRF3 reporter activation blockers – cell-based, poly I:C stimulus, luciferase, 10K MLSCN set, primary screen (AID 602277;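 active = inhibition of the reporter signal at or above 50%; inactive = inhibition below 50%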). As to conditions: HEK293-TLR3 RL24 IRF3 luciferase reporter, at 10 µM, stronger effect = higher value.
Where [13] appears, read: measured here: cell density z-score.
[14] abbreviates: measured here: nuclear c-Myc green intensity z-score.
The mark [15] stands for this setting: measured here: nuclear pErk red intensity z-score, stronger effect = higher value.

Several values for one entry are separate records, joined by “and”; a condition that tells them apart may be missing. Equal entries are not always repeated. Activity calls are given as the source filed them.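 Rule for the calls, unless noted: active = inhibition at or above 50% relative to wild type and mutant plate controls; inactive = inhibition below 50%.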

Chain of Voltage-gated potassium channel subunit beta-2 (Rattus norvegicus) (P62483 whole entry, looked up): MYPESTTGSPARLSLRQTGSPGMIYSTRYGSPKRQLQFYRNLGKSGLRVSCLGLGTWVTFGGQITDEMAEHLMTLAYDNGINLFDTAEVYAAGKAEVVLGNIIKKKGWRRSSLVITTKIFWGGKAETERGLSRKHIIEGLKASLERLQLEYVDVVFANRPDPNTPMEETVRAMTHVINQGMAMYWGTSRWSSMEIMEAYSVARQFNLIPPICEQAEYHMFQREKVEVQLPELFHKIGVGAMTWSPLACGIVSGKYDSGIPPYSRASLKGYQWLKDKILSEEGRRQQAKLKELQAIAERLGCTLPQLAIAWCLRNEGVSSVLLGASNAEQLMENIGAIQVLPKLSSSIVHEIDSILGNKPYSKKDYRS
Chain of Dual specificity protein phosphatase 6 (Homo sapiens) (Q16828 whole entry, looked up): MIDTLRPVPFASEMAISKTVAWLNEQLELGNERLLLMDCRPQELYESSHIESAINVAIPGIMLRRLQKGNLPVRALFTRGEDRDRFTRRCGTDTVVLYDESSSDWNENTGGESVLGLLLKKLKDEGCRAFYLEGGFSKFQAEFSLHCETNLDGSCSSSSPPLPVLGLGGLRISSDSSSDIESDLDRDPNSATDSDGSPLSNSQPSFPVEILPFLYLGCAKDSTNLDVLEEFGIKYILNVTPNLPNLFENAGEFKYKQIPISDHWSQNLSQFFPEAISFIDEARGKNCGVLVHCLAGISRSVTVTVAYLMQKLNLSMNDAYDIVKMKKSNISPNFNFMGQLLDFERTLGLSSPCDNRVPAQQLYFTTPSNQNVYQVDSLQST
Chain of Alpha-2C adrenergic receptor (Homo sapiens) (P18825 whole entry, looked up): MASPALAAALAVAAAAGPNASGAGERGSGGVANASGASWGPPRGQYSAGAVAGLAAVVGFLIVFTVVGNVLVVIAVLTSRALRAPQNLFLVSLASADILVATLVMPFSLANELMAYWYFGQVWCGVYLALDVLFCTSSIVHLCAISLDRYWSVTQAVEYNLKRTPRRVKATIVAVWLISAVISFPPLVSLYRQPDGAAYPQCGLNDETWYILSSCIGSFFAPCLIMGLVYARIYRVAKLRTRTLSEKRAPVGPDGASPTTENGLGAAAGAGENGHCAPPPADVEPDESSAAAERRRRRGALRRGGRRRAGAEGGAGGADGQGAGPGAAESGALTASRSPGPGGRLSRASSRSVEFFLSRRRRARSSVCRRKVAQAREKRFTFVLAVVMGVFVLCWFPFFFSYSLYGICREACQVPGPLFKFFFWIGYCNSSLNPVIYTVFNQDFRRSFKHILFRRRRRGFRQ

Take `O=C(O)CCCc1ccccc1`: in assay [1], the cell count is 647. The inhibition – broadly, the drop in the measured response relative to a control, in per cent – in [1] was 0.8% (inactive); in assay [3], -27.5% (inactive); in assay [5] it was 8% (inactive); in [10] it was -5.1% (inactive); in [11], -1.93% (inactive); in assay [12], 7.07% (inactive). Moreover, the inhibition of aggregation in assay [2] was -15.5% (inactive). In addition, the nuclei count came to 106% in assay [2] and 112% in [3]. The z-score in assay [4] (setting [13]) is 0.592; in assay [4] (setting [14]) it was -1.18; in [4] (setting [15]) it was -0.707. Also, in [6], the fluorescence slope was -0.549 (inactive). In addition, the NADPH fluorescence slope in assay [7] was -3.8e-05 (inactive). Besides, the slope in assay [8] was 0.0053 (inactive). Moreover, the outcome in assay [9] was inactive.

With `N=c1nc(N2CCCCC2)cc(N)n1O`, the cell count in assay [1] was determined as 660. Also, the inhibition in [1] is 0.9% (inactive); in assay [3] it was -58.5% (inactive); in assay [5] it was 25.7% (inactive); in [10], 1.56% (inactive) and -3.08% (inactive); in assay [11], 9.96% (inactive); in assay [12], 34.6% (inactive). Also, in assay [2], the inhibition of aggregation was -1.2% (inactive). Also, the nuclei count in assay [2] worked out at 114%; in assay [3], 138%. The z-score in [4] (setting [13]) is -0.689; in assay [4] (setting [14]) it was -0.0187; in assay [4] (setting [15]), 0.315. Also, the fluorescence slope in assay [6] was -0.46 (inactive). Also, the NADPH fluorescence slope in [7] was -6e-05 (inactive). The slope in assay [8] was 0.00444 (inactive). Besides, the outcome in assay [9] was inactive.

As for `COc1cc(/C=C/C(=O)CC(=O)/C=C/c2ccc(O)c(OC)c2)ccc1O`, in [1], the cell count is 581. The inhibition was -5.9% (inactive) in [1]; -31.2% (inactive) in assay [3]; -8.38% (inactive) in [5]; 102% (active) in [10]; 7.07% (inactive) in assay [11]; 6.1% (inactive) in assay [12]. In addition, the inhibition of aggregation in assay [2] was -6.4% (inactive). In addition, the nuclei count in assay [2] is 105%; in [3], 119%. Further, the z-score in assay [4] (setting [13]) was -0.124; in [4] (setting [14]) it was 0.198; in assay [4] (setting [15]), 0.203. For the same molecule, the fluorescence slope in [6] is -0.185 (active). For the same molecule, the NADPH fluorescence slope in assay [7] is -1.1e-05 (inactive). In assay [8], the slope was 0.0285 (active). Also, in [9], the outcome was inactive.

For `COCCOC(=O)c1c(C)nc(SCC(=O)Nc2ccc(OC)cc2)c(C#N)c1-c1ccco1`, the cell count in assay [1] was determined as 386. Besides, the inhibition in assay [1] was -17.9% (inactive); in assay [3] it was -23.1% (inactive); in assay [5] it was -6.59% (inactive); in assay [10], -0.332% (inactive); in [11], 16.9% (inactive); in [12], 12.1% (inactive). In addition, the inhibition of aggregation in assay [2] is -11.5% (inactive). The nuclei count in assay [2] was found to be 76%; in [3], 90%. For the same molecule, the z-score was -0.584 in assay [4] (setting [13]), -0.072 in [4] (setting [14]) and -0.599 in [4] (setting [15]). The fluorescence slope in [6] is -0.422 (inactive). Moreover, the NADPH fluorescence slope in assay [7] is -2.9e-05 (inactive). In addition, in [8], the slope was 0.00733 (inactive). Also, the call in assay [9] was inactive.

Take `Nc1nc(F)nc2c1ncn2[C@@H]1O[C@H](CO)[C@@H](O)[C@@H]1O`: the cell count in assay [1] worked out at 526. Moreover, the inhibition in [1] is -6.8% (inactive); in [3], 5.4% (inactive); in assay [5], -2.46% (inactive); in assay [10] it was -8.17% (inactive); in assay [11], 2.74% (inactive); in [12], 23.7% (inactive). In addition, the inhibition of aggregation in assay [2] was -1.5% (inactive). Further, the nuclei count was determined as 103% in assay [2] and 106% in assay [3]. Besides, the z-score in assay [4] (setting [13]) was -1.32; in [4] (setting [14]) it was 0.314; in assay [4] (setting [15]), 0.132. The fluorescence slope in [6] was -0.491 (inactive). For the same molecule, the NADPH fluorescence slope in assay [7] was -3.9e-05 (inactive). For the same molecule, the slope in assay [8] is 0.00434 (inactive). In addition, in assay [9], the result was inactive.

For `O=C1NC2c3ccccc3C(=O)N2c2c1cnn2-c1ccccc1` (stereo not given), in [1], the cell count was determined as 603. Also, the inhibition in assay [1] is -7.1% (inactive); in assay [3] it was -48.5% (inactive); in assay [5] it was 7.83% (inactive); in assay [10], 14.6% (inactive); in assay [11], -6.19% (inactive); in [12], 6.35% (inactive). Besides, in assay [2], the inhibition of aggregation was -11.1% (inactive). Moreover, the results for the nuclei count in [2] and in assay [3] were 111% and 146%, respectively. In addition, the z-score in [4] (setting [13]) was 0.407; in [4] (setting [14]), 0.889; in [4] (setting [15]) it was -0.995. Further, the fluorescence slope in assay [6] is -0.425 (inactive). Moreover, the NADPH fluorescence slope in [7] was -1.7e-05 (inactive). In addition, the slope in assay [8] is 0.00503 (inactive). In addition, in assay [9], the outcome was inactive.

For `CC[N+](C)(C)c1cccc(O)c1`, the cell count in assay [1] is 610. Also, the inhibition in assay [1] was -6.9% (inactive); in [3] it was -108% (inactive); in assay [5], 3.45% (inactive); in assay [10], 6.97% (inactive) and -3.25% (inactive); in assay [11], 16.5% (inactive); in [12], 38.2% (inactive). Further, the inhibition of aggregation in [2] is 10.2% (inactive). Also, the nuclei count amounted to 102% in assay [2] and 130% in assay [3]. Moreover, the figures for the z-score in [4] (setting [13]), in assay [4] (setting [14]) and in assay [4] (setting [15]) were -0.368, -0.0907 and -0.21, respectively. Moreover, the fluorescence slope in [6] was -0.492 (inactive). Further, the NADPH fluorescence slope in assay [7] is -5.2e-05 (inactive). Also, in [8], the slope is 0.00476 (inactive). In addition, the call in assay [9] was inactive.

For the molecule `NC(=O)OCC(COC(N)=O)c1ccccc1`, the cell count in assay [1] worked out at 615. Further, the inhibition in assay [1] was -7.6% (inactive); in assay [3], -22.5% (inactive); in [5] it was 3.45% (inactive); in assay [10] it was -4.89% (inactive) and -8.93% (inactive); in assay [11], 17.5% (inactive); in [12], 34.3% (inactive). Moreover, the inhibition of aggregation in [2] was -2.4% (inactive). Also, the values for the nuclei count in assay [2] and in assay [3] were 114% and 108%, respectively. Besides, the z-score in assay [4] (setting [13]) is 1.02; in assay [4] (setting [14]), -0.593; in assay [4] (setting [15]) it was -0.701. In assay [6], the fluorescence slope is -0.44 (inactive). For the same molecule, the NADPH fluorescence slope in assay [7] was -3.1e-05 (inactive). The slope in assay [8] was 0.00508 (inactive). Further, in assay [9], the result was inactive.

As to `CCCCOc1ccc(OCCCN2CCOCC2)cc1`, the cell count in assay [1] is 589. For the same molecule, the inhibition was 6% (inactive) in assay [1]; -52.4% (inactive) in [3]; 1.38% (inactive) in assay [5]; 159% (active) in [10]; -7.75% (inactive) in assay [11]; -40.7% (inactive) in assay [12]. Moreover, the inhibition of aggregation in assay [2] was 7.5% (inactive). Also, the results for the nuclei count in assay [2] and in assay [3] were 94.3% and 117%, respectively. The values for the z-score in [4] (setting [13]), in assay [4] (setting [14]) and in assay [4] (setting [15]) were -0.745, -1.16 and 3.07, respectively. Further, in [6], the fluorescence slope was -0.49 (inactive). The NADPH fluorescence slope in assay [7] was -5.2e-05 (inactive). In [8], the slope is 0.00401 (inactive). For the same molecule, the molecule was called inactive in assay [9].

As for `CC1(C)Cc2c(sc3c2C2=NCCN2C=N3)CO1`, the cell count in assay [1] stood at 624. Besides, the inhibition in assay [1] was -7% (inactive); in [3], -54.1% (inactive); in assay [5] it was -2.69% (inactive); in [10], 63.1% (active); in assay [11], -17.5% (inactive); in assay [12], -3.31% (inactive). In [2], the inhibition of aggregation was 4.2% (inactive). The figures for the nuclei count in assay [2] and in assay [3] were 124% and 139%, respectively. Also, the z-score in assay [4] (setting [13]) is -0.0476; in [4] (setting [14]) it was 0.11; in assay [4] (setting [15]), -0.119. Besides, the fluorescence slope in assay [6] was -0.328 (inactive). Moreover, the NADPH fluorescence slope in [7] is -8.5e-06 (inactive). For the same molecule, in [8], the slope was 0.00463 (inactive). Also, the result in assay [9] was inactive.
